The target of assay [1] is Peroxisome proliferator-activated receptor delta (Homo sapiens) (UniProt Q03181). The assay can be described thus: qHTS assay to identify small molecule agonists of the peroxisome proliferator-activated receptor delta (PPARd) signaling pathway (AID 743212; calls by dose curve). The method, boiled down:
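Tox21 library screened in GeneBLAzer PPARd UAS-bla HEK293H cells. After compound treatment at 37 C, a FRET-based beta-lactamase substrate was applied for 2 h and fluorescence recorded.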
A general note: In qHTS, concentration-response curves come from the screen itself.

Assay [2] shares this target. The assay can be described thus: qHTS assay to identify small molecule antagonists of the peroxisome proliferator-activated receptor delta (PPARd) signaling pathway (AID 743215; active = well fitted inhibition curve with a large enough effect in the signal ratio in the repeat runs, not every such curve was filed as active; the % refers to the signal ratio;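 note: cells stimulated with agonist L165041 at 300 nM final during compound exposure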; note: potency is the fitted concentration of half-maximal effect). In short, it runs like this:
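Agonist L165041 (300 nM final) added with compound to PPARd-bla HEK293H UAS-bla reporter cells; 17 h incubation at 37 C. Read-out: LiveBLAzer FRET substrate, 2 h at room temperature, fluorescence intensity.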

Assay [3] addresses Bile acid receptor (Homo sapiens) (UniProt Q96RI1). The assay can be described thus: qHTS assay to identify small molecule agonists of the farnesoid-X-receptor (FXR) signaling pathway (AID 743220; active = well fitted activation curve with a large enough effect in the signal ratio in the repeat runs, not every such curve was filed as active; the % refers to the signal ratio). In short, it runs like this:
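FXR-UAS-bla HEK 293T cells carrying a UAS-driven beta-lactamase reporter were plated for 5 h at 37C/5% CO2, then exposed to DMSO-dissolved Tox21 10K compounds for 16 h at 37C. A LiveBLAzer B/G FRET substrate was loaded for 2 h at room temperature before fluorescence reading.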

Assay [4] can be described thus: qHTS assay to identify small molecule antagonists of the vitamin D receptor (VDR) signaling pathway - cell viability counter screen (AID 743225). Note: nearly all actives have a fitted effect of over 50% in size. Note: potency is the fitted concentration of half-maximal effect. The method, boiled down:
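Read-out: CellTiter-Glo luminescence measured 30 min after reagent addition at room temperature. Cells were VDR-bla HEK 293T exposed 16 h at 37C, 5% CO2, to compound with 3 nM final calcitriol agonist.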

The nature of assay [5]: qHTS assay to identify small molecule agonists of the endoplasmic reticulum stress response signaling pathway (AID 1159516; active = well fitted activation curve with a large enough effect in the signal ratio in the repeat runs, not every such curve was filed as active; the % refers to the signal ratio). In short, it runs like this:
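Ratiometric FRET readout (405 nm excitation; 460 and 530 nm emission) of a beta-lactamase gene driven by the ER stress response element, after 2 hr substrate loading. HeLa ESRE-bla cells were seeded overnight and treated with compounds for only 5 hr at 37 C.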

The nature of assay [6]: qHTS assay to identify small molecule agonists of the endoplasmic reticulum stress response signaling pathway - cell viability counter screen (AID 1159517; calls by dose curve; note: series mostly up to about 61 µM; nearly all actives have a fitted effect of over 50% in size). In short, it runs like this: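 In parallel with the ESRE reporter read, cytotoxicity was scored by CellTiter-Glo luminescence (30 min, room temperature) on HeLa ESRE-bla cells dosed for 5 hr.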
Assay [7] can be described thus: qHTS assay to identify small molecule agonists of the AP-1 signaling pathway - cell viability counter screen (AID 1159525; calls by dose curve; note: nearly all actives have a fitted effect of over 55% in size). In short, it runs like this:
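Same-well cytotoxicity counter screen of the Tox21 10K library in ME-180 cells. The readout is ATP-dependent luminescence after 5 h compound treatment. Data are normalised to DMSO and tetra n-octyl ammonium bromide controls.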

Assay [8] is described as follows: qHTS assay to identify small molecule agonists of the RXR signaling pathway - cell viability counter screen (AID 1159529). Note: nearly all actives have a fitted effect of over 50% in size. Note: potency is the fitted concentration of half-maximal effect. In short, it runs like this: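 HEK 293T RXRa-bla cells, 2% CS-FBS; 5 h settle; cpd 16 h 37 C, 5% CO2; CellTiter-Glo 30 min RT, luminescence. Tetraoctyl ammonium bromide as positive control.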
The nature of assay [9]: qHTS assay to identify small molecule agonists of the peroxisome proliferator-activated receptor delta (PPARd) signaling pathway - cell viability counter screen (AID 743211). Note: nearly all actives have a fitted effect of over 55% in size. Note: potency is the fitted concentration of half-maximal effect. In short, it runs like this: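 HEK293H PPARd-bla, 3000 cells/well; 5 h preincubation 37C/5% CO2; cpd in DMSO, 17 h 37C; B/G FRET substrate 2 h RT; CellTiter-Glo 30 min RT, luminescence.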
Assay [10] is described as follows: qHTS assay to identify small molecule antagonists of the peroxisome proliferator-activated receptor delta (PPARd) signaling pathway - cell viability counter screen (AID 743213). Note: nearly all actives have a fitted effect of over 50% in size. Note: potency is the fitted concentration of half-maximal effect. The method, boiled down:
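PPARd-bla HEK293H cells were treated with compounds plus agonist L165041 (300 nM final) for 17 h at 37 C. Viability was then read in the same wells by CellTiter-Glo luminescence after 30 min at room temperature.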

Assay [11] addresses Bile acid receptor (Homo sapiens) (UniProt Q96RI1). The assay is described as follows: qHTS assay to identify small molecule antagonists of the farnesoid-X-receptor (FXR) signaling pathway (AID 743217; active = well fitted inhibition curve with a large enough effect in the signal ratio in the repeat runs, not every such curve was filed as active; the % refers to the signal ratio). In short, it runs like this: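 Antagonist mode: chenodeoxycholic acid at 50 uM final stimulates a UAS-driven beta-lactamase reporter in HEK 293T FXR-bla cells during 16 h, 37C compound exposure. Read-out is FRET substrate fluorescence after 2 h at room temperature.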

Assay [12] in a line: qHTS assay to identify small molecule agonists of the farnesoid-X-receptor (FXR) signaling pathway - cell viability counter screen (AID 743218). Note: nearly all actives have a fitted effect of over 45% in size. Note: potency is the fitted concentration of half-maximal effect. The method, boiled down:
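Viability counter screen in the same wells: CellTiter-Glo luminescence, 30 min room-temperature incubation, measured after the beta-lactamase read. Cells were GeneBLAzer FXR-UAS-bla HEK 293T, compound-treated 16 h at 37C.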

Assay [13] in a line: qHTS assay to identify small molecule antagonists of the farnesoid-X-receptor (FXR) signaling pathway - cell viability counter screen (AID 743221; active = well fitted cell-killing curve with a large enough effect in the repeat runs, not every such curve was filed as active; note: nearly all actives have a fitted effect of over 50% in size; note: potency is the fitted concentration of half-maximal effect). The method, boiled down: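 Luminescence from CellTiter-Glo measures cytotoxicity in GeneBLAzer FXR-UAS-bla HEK 293T cells. Cells were exposed to compounds with 50 uM chenodeoxycholic acid (final) for 16 h at 37 C, in wells also used for the reporter readout.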

For assay [14], the target named is Vitamin D3 receptor (Homo sapiens) (UniProt P11473). The assay is described as follows: qHTS assay to identify small molecule agonists of the vitamin D receptor (VDR) signaling pathway (AID 743222; calls by dose curve). In short, it runs like this:
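Agonist mode, beta-lactamase reporter: fluorescence from LiveBLAzer B/G FRET substrate (2 h, room temperature) read after 16 h compound treatment at 37 C of VDR-bla cells, which were pre-incubated 4 h after seeding.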

The target is the same in assay [15]. The assay is described as follows: qHTS assay to identify small molecule antagonists of the vitamin D receptor (VDR) signaling pathway (AID 743223; active = well fitted inhibition curve with a large enough effect in the signal ratio in the repeat runs, not every such curve was filed as active; the % refers to the signal ratio). The method, boiled down:
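Antagonist mode uses 1alpha,25-dihydroxyvitamin D3 at 3 nM final as stimulus. VDR-bla cells receive compounds in DMSO, incubate 16 h at 37C, then a beta-lactamase FRET substrate for 2 h at room temperature before fluorescence measurement.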

The nature of assay [16]: qHTS assay to identify small molecule agonists of the vitamin D receptor (VDR) signaling pathway - cell viability counter screen (AID 743224). In short, it runs like this: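 Counter screen run in the same wells as the VDR-bla reporter assay: CellTiter-Glo luminescence, 30 min at room temperature, after 16 h compound treatment at 37C of cells pre-plated for 4 h.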
Assay [17] is described as follows: qHTS assay to identify small molecule antagonists of the retinoid-related orphan receptor gamma (ROR-gamma) signaling pathway - cell viability counter screen (AID 1159520). Note: nearly all actives have a fitted effect of over 50% in size. In short, it runs like this:
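Tet-on ROR gamma CHO cells were given compounds for 2 hr, then doxycycline hyclate at 1 uM final, and incubated 16 hr at 37 C. Viability was measured as ATP content by CellTiter-Glo luminescence.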

The target in assay [18] is Nuclear receptor ROR-gamma (Homo sapiens) (UniProt P51449). The assay is described as follows: qHTS assay to identify small molecule antagonists of the retinoid-related orphan receptor gamma (ROR-gamma) signaling pathway (AID 1159521; note: nearly all actives have a fitted effect of over 50% in size; note: potency is the fitted concentration of half-maximal effect). The method, boiled down: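 CHO Tet-on RORγ, RORE-luc reporter. Cpd 2 h pre-incubation, then dox hyclate 1 uM final, 16 h, 37 C/5% CO2. ONE-Glo luminescence; decrease = antagonist.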

Assay [19] in a line: qHTS assay to identify small molecule agonists of the AP-1 signaling pathway (AID 1159526; calls by dose curve).
The target in assay [20] is Retinoic acid receptor RXR-alpha (Homo sapiens) (UniProt P19793). The assay can be described thus: qHTS assay to identify small molecule agonists of the RXR signaling pathway (AID 1159527; calls by dose curve; note: nearly all actives have a fitted effect of over 35% in size). The method, boiled down: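 Read-out: beta-lactamase FRET ratio (405 nm excitation, 460 and 530 nm emission) after 2 hr substrate loading at room temperature. Cells were RXR-alpha-UAS-bla HEK 293T treated with compounds for 16 hr in 2% charcoal-stripped FBS medium.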

Records with an inconclusive call do not appear. Calls of active or inactive are those of the source. Unless noted, calls come from the whole dose curve; as a rule, active = well fitted curve in the direction sought with a large enough effect in the repeat runs; inconclusive = weak or mixed curves; inactive = no such curve, though single readings can be large; an effect the other way counts as inactive or inconclusive.

Sequence of Peroxisome proliferator-activated receptor delta (Homo sapiens) (Q03181 whole entry, looked up): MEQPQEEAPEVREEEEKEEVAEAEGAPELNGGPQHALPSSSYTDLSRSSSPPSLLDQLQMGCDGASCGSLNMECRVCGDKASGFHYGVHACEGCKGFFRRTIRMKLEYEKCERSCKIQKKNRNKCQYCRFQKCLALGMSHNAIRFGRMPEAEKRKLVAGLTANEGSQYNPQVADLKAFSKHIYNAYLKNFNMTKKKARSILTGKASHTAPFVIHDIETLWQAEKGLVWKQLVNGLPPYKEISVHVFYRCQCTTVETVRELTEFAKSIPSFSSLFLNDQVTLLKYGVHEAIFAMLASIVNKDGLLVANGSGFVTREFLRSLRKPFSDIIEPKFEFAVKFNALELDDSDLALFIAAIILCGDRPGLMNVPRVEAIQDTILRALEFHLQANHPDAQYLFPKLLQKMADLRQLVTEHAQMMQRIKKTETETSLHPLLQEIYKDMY
Sequence of Vitamin D3 receptor (Homo sapiens) (P11473 whole entry, looked up): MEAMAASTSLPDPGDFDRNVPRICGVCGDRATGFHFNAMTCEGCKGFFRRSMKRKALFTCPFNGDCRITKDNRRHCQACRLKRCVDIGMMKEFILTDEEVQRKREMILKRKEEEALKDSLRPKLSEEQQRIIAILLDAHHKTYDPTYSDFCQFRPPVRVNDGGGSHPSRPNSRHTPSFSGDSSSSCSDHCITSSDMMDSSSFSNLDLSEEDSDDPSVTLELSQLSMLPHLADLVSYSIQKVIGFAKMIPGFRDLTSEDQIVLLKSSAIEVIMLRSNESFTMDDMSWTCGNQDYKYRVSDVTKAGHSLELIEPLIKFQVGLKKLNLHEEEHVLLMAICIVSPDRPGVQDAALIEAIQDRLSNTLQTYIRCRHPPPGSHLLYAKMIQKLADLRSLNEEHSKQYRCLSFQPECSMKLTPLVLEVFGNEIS
Sequence of Bile acid receptor (Homo sapiens) (Q96RI1 whole entry, looked up): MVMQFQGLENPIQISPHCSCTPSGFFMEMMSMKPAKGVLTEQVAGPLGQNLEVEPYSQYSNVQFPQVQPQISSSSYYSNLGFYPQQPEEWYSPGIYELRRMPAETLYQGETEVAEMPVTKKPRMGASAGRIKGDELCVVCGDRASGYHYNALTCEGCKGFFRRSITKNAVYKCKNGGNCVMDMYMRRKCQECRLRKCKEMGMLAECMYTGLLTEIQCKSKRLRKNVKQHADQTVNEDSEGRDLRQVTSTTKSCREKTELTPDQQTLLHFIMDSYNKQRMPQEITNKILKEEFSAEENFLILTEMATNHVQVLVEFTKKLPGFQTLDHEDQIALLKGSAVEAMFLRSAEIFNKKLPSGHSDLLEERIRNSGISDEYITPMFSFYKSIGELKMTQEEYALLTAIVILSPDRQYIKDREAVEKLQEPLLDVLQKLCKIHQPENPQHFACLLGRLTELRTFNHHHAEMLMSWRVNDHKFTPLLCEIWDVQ
Sequence of Retinoic acid receptor RXR-alpha (Homo sapiens) (P19793 whole entry, looked up): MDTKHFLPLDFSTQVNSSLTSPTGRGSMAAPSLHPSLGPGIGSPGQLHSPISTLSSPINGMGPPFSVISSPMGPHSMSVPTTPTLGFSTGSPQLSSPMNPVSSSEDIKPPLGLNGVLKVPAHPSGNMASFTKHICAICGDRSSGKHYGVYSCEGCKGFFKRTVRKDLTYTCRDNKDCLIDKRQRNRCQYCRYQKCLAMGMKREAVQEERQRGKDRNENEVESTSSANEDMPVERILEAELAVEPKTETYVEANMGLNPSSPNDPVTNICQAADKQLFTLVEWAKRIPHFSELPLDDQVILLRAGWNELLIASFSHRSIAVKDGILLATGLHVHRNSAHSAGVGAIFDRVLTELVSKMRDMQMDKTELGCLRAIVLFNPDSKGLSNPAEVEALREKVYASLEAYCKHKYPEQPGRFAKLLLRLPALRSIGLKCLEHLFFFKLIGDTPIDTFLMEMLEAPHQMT

For the compound `Cc1nc(Nc2ncc(C(=O)Nc3c(C)cccc3Cl)s2)cc(N2CCN(CCO)CC2)n1`, the outcome in assay [1] was inactive. Besides, the Potency in assay [2] was 0.473 µM (active). The Potency entry in assay [3], in assay [4], in assay [5], in assay [6], in assay [7] and in assay [8] was “inactive” each time.

As to `C(=C/c1ccccc1)/c1ccccc1`, the Potency entry in assay [9], in assay [10], in assay [2], in [11], in assay [12] and in [3] was “inactive” throughout. In addition, the Potency result in assay [13], in assay [14], in assay [15], in assay [16], in [4] and in assay [5] was “inactive” each time. The Potency result in assay [17], in assay [18], in assay [7], in assay [19], in assay [20] and in assay [8] was “inactive” throughout. For the same compound, the compound was classed as inactive in assay [1].

As to `c1cc(OCC2CO2)cc(OCC2CO2)c1` (stereo not given), the result in assay [1] was inactive. The Potency entry in [11], in assay [12], in assay [13], in assay [14], in assay [5] and in assay [6] was “inactive” each time. Besides, the Potency entry in [17] and in assay [7] was “inactive” each time. For the same compound, the Potency in assay [8] is 48.6 µM (active).

As for `C=CC(=C)CCC=C(C)C`, the Potency result in assay [12], in [13], in assay [14], in assay [4], in [5] and in assay [6] was “inactive” in each case. Further, the Potency result in [17], in [7] and in assay [8] was “inactive” each time.

In the case of `C[Si](C)(C)Cl`, the call in [1] was inactive. Besides, the Potency result in assay [10], in [2], in [11], in assay [12], in [3] and in assay [13] was “inactive” each time. The Potency result in assay [5], in assay [17], in [18], in assay [7], in [19] and in assay [8] was “inactive” throughout.

Consider `CCN(CC)CCCN(c1ccccc1)C1Cc2ccccc2C1`, for which the result in assay [1] was inactive. Also, the Potency result in [2], in assay [12], in assay [13], in assay [14], in assay [15] and in [5] was “inactive” throughout. The Potency entry in assay [6], in assay [17] and in assay [7] was “inactive” throughout.

In the case of `O=C1NC2CCCCN2C12CCN(CCCN1c3ccccc3CCc3ccc(Cl)cc31)CC2` (stereo not given), the Potency in assay [9] was 29.8 µM (active); in assay [10], 26.6 µM (active); in assay [2], 29.8 µM (active); in assay [12], 23.7 µM (active); in assay [13], 29.8 µM (active); in [4], 23.9 µM (active). Further, the figures for the Potency in [18] and in assay [8] were 23.7 µM (active) and 21.3 µM (active), respectively. In addition, the Potency result in assay [3], in assay [14], in assay [5] and in assay [6] was “inactive” throughout.

Consider `NC(=O)C(=O)N/N=C/c1ccc([N+](=O)[O-])o1`, for which the Potency entry in [9], in assay [10], in assay [2], in assay [12], in assay [13] and in [16] was “inactive” each time. Moreover, the Potency entry in [4], in assay [5], in assay [6], in [18] and in assay [8] was “inactive” in each case. In addition, the compound was classed as inactive in assay [1].

Regarding `Cc1c(C(=O)O)cccc1[N+](=O)[O-]`, the Potency entry in assay [9], in assay [11], in [12], in assay [3], in assay [13] and in assay [15] was “inactive” each time. The Potency entry in assay [4], in [5], in assay [6], in assay [17] and in assay [7] was “inactive” each time. In addition, the outcome in assay [1] was inactive.

(Values after PubChem BioAssay (Tox21).)
